The source of these data is PubChem BioAssay AID1347416 (National Center for Advancing Translational Sciences (NCATS), 2020).

The campaign covered roughly 4,100 compounds. About 1,600 (39%) were called active. Roughly 25% stayed inconclusive and do not appear here. The call rests on the fitted dose curve; in most records, active means well fitted inhibition curve with a large enough effect; inconclusive means small, poorly fitted or top-dose-only effect; inactive means no such curve, though single readings can be large or run the other way. This is one part of the list. Entries that show only a call come without a potency.
Potency means the concentration at half of the fitted maximal effect.

A short description of the assay: qHTS Validation assay for Inhibitors of Plasmodium falciparum Dd2 growth in vitro. Further: nearly all actives have a fitted effect of over 70% in size. The following applies: P. falciparum Dd2 in RBCs, SYBR Green growth, 72 h; series mostly up to 28.7 µM. The method, boiled down: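 P. falciparum Dd2-infected red blood cells (2.5% hematocrit, 0.3% parasitemia) grown 72 h at 37 °C under 5% O2 with compounds in a titration, 29 uM to 0.5 nM final. Growth read as SYBR Green-1 fluorescence after ~16 h lysis; artesunate 300 nM as positive control.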
(In general: Quantitative high-throughput screening tests each substance at several concentrations.)
With `COc1ccc(Br)cc1C1C(C(=O)Nc2ccc(C)cc2C)=C(C)Nc2ncnn21` (configuration not stated), the Potency entry was “inactive”.

Consider `Cc1ccc(NC(=O)c2c(NC(=O)c3ccco3)sc3c2CCC(C(C)(C)C)C3)c(C)c1` (configuration not stated), for which the Potency result was “inactive”.

For `Cc1cccc(C(=O)NC2CCN(c3cc(-c4ccc(Cl)cc4)[nH]n3)C2)c1` (configuration not stated), the Potency result is “inactive”.

Take `COc1ccc(CCNC(=O)Cn2c(-c3cccs3)cc3cc(F)ccc32)cc1OC`: the Potency was 4.73 µM (active).

With `O=C(Nc1ccc2c(N3CCOCC3)ncnc2c1)c1cccc(Br)c1`, the Potency is 4.22 µM (active).

As to `CC(Sc1nc2ccccc2c(=O)n1C)C(=O)N(C)C1CCCCC1` (configuration not stated), the Potency is 5.31 µM (active).

`Cc1ccc(Nc2cc(C)nn2-c2nc(C)cc(C)n2)cc1`: the Potency is 6.68 µM (active).

Regarding `COC(=O)[C@]1(C)CCC[C@@]2(C)C3CC[C@@]4(C)C[C@]3(CCC21)CC(=O)N4Cc1ccc(OC)cc1` (some centres not stated), the Potency was 3.76 µM (active).

As for `O=C(Cc1ccccc1O)NCc1cccnc1Oc1ccc(F)cc1F`, the Potency entry is “inactive”.

For the compound `Cc1ccc(C(=O)N2CCc3nc4cc(-c5ccccc5)[nH]n4c(=O)c3C2)cn1`, the Potency entry was “inactive”.

Regarding `O=C(CNC1=NCCC1)c1ccc2c(c1)OCCO2`, the Potency result was “inactive”.

On to `COc1ccc(C(=O)N2CCN(c3nnc4cccc(C)n34)CC2)cc1F`, for which the Potency result was “inactive”.

Turning to `O=C1NCCCCCN(C(=O)CC2CCCC2)[C@@H]2C[C@@H](C(=O)N3CCc4ccccc4C3)C[C@H]12`, the Potency result is “inactive”.

For `Cc1ccsc1CN1CCC(C(=O)N2CCCCCCNC(=O)CC2)CC1`, the Potency result is “inactive”.

Take `COc1ccccc1N1CCN(CCCNC(=O)c2cnn(-c3ccccc3Cl)c2C2CCN(C(=O)OC(C)(C)C)CC2)CC1`: the Potency is 2.37 µM (active).

Turning to `COc1ccc(-c2noc(-c3cccn3CC(=O)NC3CCCCC3)n2)cc1F`, the Potency entry is “inactive”.

Regarding `COc1nc(N(C)S(=O)(=O)c2ccc(C)cc2)nc(C)c1Br`, the Potency entry is “inactive”.

For the compound `Cc1noc(CN(C)C(=O)C2C3C(=O)N(Cc4ccc(C)c(C)c4)C[C@@]34C=C[C@@H]2O4)n1` (some centres not stated), the Potency result is “inactive”.

In the case of `Cc1cccc(CNC(=O)c2cc3c(N4CCSCC4)nc(C)cn3n2)c1`, the Potency result was “inactive”.

In the case of `COc1cccc(NC(=O)N[C@H]2[C@H](O)[C@@H](Oc3ccccc3)[C@@H]3OC[C@H]2O3)c1`, the Potency entry is “inactive”.

Take `CCN1CCN(c2cc(C)c3cc(NC(=O)c4cc(OC)cc(OC)c4)ccc3n2)CC1`: the Potency is 3.35 µM (active).

With `CCOC(=O)C1=C(c2ccccc2)N=c2s/c(=C\c3cc(OC)c(OC)c(OC)c3)c(=O)n2C1c1cccs1` (configuration not stated), the Potency was 5.96 µM (active).

For the compound `CCOc1cccc(CN2C[C@@H]3C(=O)N(CCN4CCc5ccccc5C4)C(=O)[C@@H]3C2)c1`, the Potency entry was “inactive”.

Consider `COc1cc(C2NC(=O)c3c(sc4c3CCN(C)C4)N2)cc(OC)c1OC` (configuration not stated), for which the Potency entry was “inactive”.

`CCc1noc(-c2cn(C3CCN(C(=O)c4ccc(F)c(F)c4)CC3)nn2)n1`: the Potency entry was “inactive”.

On to `CCN1CCN(c2cc(C)c3cc(NC(=O)c4ccc(Br)o4)ccc3n2)CC1`, for which the Potency was 6.68 µM (active).

Consider `CCCCC(O)(c1ccc(CC)cc1)C(CN1CCOCC1)c1ccccc1` (configuration not stated), for which the Potency was 4.73 µM (active).

Regarding `O=C(c1ccccc1F)N1CCC(Oc2ncccc2C(=O)N2CCCCC2)C1` (configuration not stated), the Potency result is “inactive”.

Regarding `COc1ccc(-n2nc(C)c([C@@H]3C=C[C@@H](NCc4ccc(N(C)C)cc4)C3)c2C)cc1`, the Potency was 4.33 µM (active).

With `Cc1cc(=O)n(CC(=O)Nc2ccccc2F)c(N2CCc3ccccc3C2)n1`, the Potency result is “inactive”.

Regarding `CNCC(=O)N1C[C@@H](C(=O)O)[C@H](c2ccccc2)C1`, the Potency result was “inactive”.

For the compound `c1ccc(-c2ccc3ncc(Nc4cccnc4)n3n2)cc1`, the Potency was 4.85 µM (active).

Consider `O=C(c1ccsc1)N1CC(n2cc(-c3ccccc3)nn2)C1`, for which the Potency entry is “inactive”.

For the compound `Cc1cc(C)n(CC(=O)N[C@@H]2CN(Cc3cccnc3)C[C@H]2CN(C)C)n1`, the Potency result is “inactive”.

In the case of `CC(C)(C)c1ccc(C(=O)Nc2ccc(-c3nc4cc(Cl)ccc4o3)cc2)cc1`, the Potency result was “inactive”.

In the case of `CCC(=O)N1CCc2cc(Br)cc(S(=O)(=O)N3CCCC(C(=O)NC(C)(C)C)C3)c21` (configuration not stated), the Potency is 3.35 µM (active).

Consider `O=C(NCC1CC1)c1cccc(OC2CN(CC3CC=CCC3)C2)c1` (configuration not stated), for which the Potency entry is “inactive”.

In the case of `NC(=O)c1cccc(-c2ncc3c(n2)OCCN(Cc2ccc(F)cc2F)C3=O)c1`, the Potency entry was “inactive”.

In the case of `CCOC(=O)c1c[nH]c2cc(OCC(C)C)c(OCC(C)C)cc2c1=O`, the Potency was 0.944 µM (active).

On to `O=C(CN1C2=NCCCN2c2ccccc21)c1ccc(Cl)cc1Cl`, for which the Potency was 6.68 µM (active).

On to `COc1cccc(CN2CCCN(Cc3ccncc3)C(c3ccccc3)CC(=O)NCC2)c1` (configuration not stated), for which the Potency is 7.5 µM (active).

With `Cc1cc(C(=O)CN2C(=O)NC(c3ccccc3)(c3ccccc3)C2=O)c(C)n1Cc1ccco1`, the Potency was 8.41 µM (active).

On to `COc1ccc(CNC(=O)C2CCN(C(=O)c3cc4c(=O)[nH]c(C)cn4n3)CC2)cc1`, for which the Potency entry is “inactive”.

For `Cc1nn2c(c1-c1ccccc1Oc1ccccc1)N(Cc1cccc(O)c1)CCC2`, the Potency is 10.9 µM (active).

As for `Cc1ccccc1N(C(=O)c1snc(C(N)=O)c1N)C(C(=O)NCC1CCCO1)c1ccc(N(C)C)cc1` (configuration not stated), the Potency is 7.5 µM (active).

`COc1ccc(C(C)NC(=S)NC2CCCC2)cc1OC` (configuration not stated): the Potency is 6.68 µM (active).

In the case of `COc1cccc(NC(=O)c2sc3nc(C)c(C(=O)Nc4ccc(C)cc4C)c(-c4cccs4)c3c2N)c1`, the Potency is 5.96 µM (active).

Regarding `O=c1cc(N2CCOCC2)oc2c(N3CCN(c4ccccn4)CC3)nccc12`, the Potency result was “inactive”.

On to `N#Cc1ccc(NC(=O)Nc2ccc(Cl)cc2)cc1`, for which the Potency was 5.31 µM (active).

For `Oc1ccc(-c2n[nH]c(=S)n2-c2ccc3c(c2)OCCO3)c(O)c1`, the Potency was 2.66 µM (active).

Turning to `COCC(=O)N1CCC2(CC1)CCN(Cc1cccs1)c1ccccc1O2`, the Potency entry was “inactive”.

Consider `CNC(=O)[C@@H]1C[C@H](Oc2ccccc2)CN1C(=O)c1cc2ccccc2[nH]1`, for which the Potency result was “inactive”.

With `COc1ccc(OC)c(-n2nnc(-c3nc(-c4cc(OC)c(OC)c(OC)c4)no3)c2C)c1`, the Potency entry was “inactive”.

`Cn1c2c(c(=O)n(C)c1=O)C(c1cc(Br)ccc1F)CC(=O)N2` (configuration not stated): the Potency entry was “inactive”.

`CC(=O)c1cccc(N(C(=O)Cn2nnc3ccccc32)C(C(=O)NCc2ccccc2)c2ccc(F)cc2)c1` (configuration not stated): the Potency result was “inactive”.

As to `Cc1ccc(Cn2c(C3CCN(C(=O)c4ccc(C(F)(F)F)cc4)CC3)n[nH]c2=O)cc1`, the Potency result is “inactive”.

Consider `O=C(CCS(=O)(=O)c1cc(Br)cc2c1N(C(=O)C1CC1)CC2)Nc1ccc(Br)cc1F`, for which the Potency was 3.35 µM (active).

In the case of `CC(C)COC(=O)/C(C#N)=C\c1ccc(-c2ccccc2Cl)o1`, the Potency entry was “inactive”.

As to `CC1=C[C@@H](CN2CCC[C@H]2CO)[C@H](C(C)C)C[C@H]1Cc1nnc(-c2ccc(N(C)C)cc2)o1`, the Potency was 13.3 µM (active).

Regarding `CCN(CC)CCC(c1ccc2c(c1)OCO2)c1c(O)cc(OC)cc1OC` (configuration not stated), the Potency was 4.22 µM (active).

`CN1CCN(c2ccc3ncc(Nc4ccccc4-c4ccccc4)n3n2)CC1`: the Potency is 0.863 µM (active).

Take `Cc1ccc(C(=O)N2CCCCCCNC(=O)[C@@H]3CCC[C@@H]32)s1`: the Potency entry was “inactive”.

`Cc1ccc2oc(-c3cccc(NC(=O)c4cccc5c(Cl)cccc45)c3)nc2c1`: the Potency result is “inactive”.

On to `O=C(Nc1ccc(Br)cc1)c1ccc(F)c(S(=O)(=O)NC2CCCCCC2)c1`, for which the Potency was 9.44 µM (active).

Consider `O=C(c1ccc2nc[nH]c2c1)N1CCCN(c2cc(-c3ccc(Cl)cc3)[nH]n2)CC1`, for which the Potency result was “inactive”.

For the compound `CCCCCn1c(=N)n(CC(O)COc2cccc(C)c2)c2ccccc21` (configuration not stated), the Potency was 2.11 µM (active).

Regarding `O=c1[nH]c(C2CCN(S(=O)(=O)c3ccc4c(c3)OCCO4)CC2)nc2c1nnn2Cc1ccc(F)cc1`, the Potency was 8.41 µM (active).

`CCOC(=O)c1cnc(-n2nc(C)cc2C)nc1NNc1nc(-c2ccccc2)cc(-c2ccccc2)n1`: the Potency was 2.11 µM (active).

Consider `Cn1cc(-c2cccc(CO)c2)c2nc(COc3ccc(Cl)cc3)cn2c1=O`, for which the Potency entry is “inactive”.

Consider `COc1ccc(NC(=O)c2c(C)oc3ccc(O)c(CN4CCCCCC4)c23)cc1Cl`, for which the Potency was 1.88 µM (active).

As to `O=C(c1ccc2[nH]ncc2c1)N1CCOCC12CCN(CCCc1ccccc1)CC2`, the Potency entry was “inactive”.

As for `Cn1cc(C(=O)NCCN2CCN(c3cccc(Cl)c3)CC2)c2c3ccccc3n(C)c2c1=O`, the Potency was 4.73 µM (active).

Regarding `COc1ccccc1CNC(=O)[C@@H](C)C1CC[C@@]2(C)CC[C@H](NC(=O)c3cncnc3)[C@@H](C)[C@@H]2[C@H]1O` (some centres not stated), the Potency is 2.37 µM (active).

For `CCOc1ccccc1C1NC(=O)N(CC(=O)Nc2ccc(OC)cc2)C2=C1C(=O)OC2` (configuration not stated), the Potency result is “inactive”.

As to `COc1cccc(CCC(=O)NC2CCN(C(=O)c3cc4c(=O)[nH]c(C)cn4n3)CC2)c1`, the Potency entry was “inactive”.

Turning to `COc1ccc(C(=O)NCc2nnc3c(-c4nc(C(C)C)no4)cccn23)cc1F`, the Potency entry is “inactive”.

As for `c1ccc2c(c1)CNC1(CCN(Cc3cccc4ccccc34)CC1)CO2`, the Potency was 7.5 µM (active).

`Cn1nc(-c2nncn2Cc2ccccc2)c2c1CCN(C(=O)c1[nH]nc3c1COc1ccccc1-3)C2`: the Potency entry was “inactive”.

Turning to `COC(=O)c1cnn(-c2ccc(C(=O)Nc3cccc(C(C)=O)c3)cc2)c1N`, the Potency entry was “inactive”.

Turning to `NCCn1cc(C(=O)N2CCCC(c3[nH]ncc3Cc3ccccc3)C2)nn1` (configuration not stated), the Potency result is “inactive”.

In the case of `O=C(Nc1cccnc1)c1ccc(Cl)c(S(=O)(=O)N2CCc3ccccc32)c1`, the Potency result was “inactive”.

Regarding `COCCCn1c(=N)c(C(=O)NCC2CCCO2)cc2c(=O)n3cc(C)ccc3nc21` (configuration not stated), the Potency result was “inactive”.

Turning to `O=C(N/N=C/c1ccccn1)c1cccs1`, the Potency result was “inactive”.

In the case of `Cc1cn2nc(C(=O)N3CCC(C(=O)NCCc4ccccc4)CC3)cc2c(=O)[nH]1`, the Potency result is “inactive”.

On to `O=C(NCc1ccc(Cl)cc1)C1CCN(S(=O)(=O)c2cccc3nonc23)CC1`, for which the Potency result is “inactive”.

On to `COc1cc(C2Nc3ccc4ccccc4c3C3=C2C(=O)CC(C)(C)C3)ccc1OC(C)C(=O)O` (configuration not stated), for which the Potency was 6.68 µM (active).

As to `COc1ccccc1CN1COc2ccc3c(oc(=O)c4ccccc43)c2C1`, the Potency was 2.11 µM (active).

Consider `COc1ccc(-c2noc(-c3cccn3CC(=O)Nc3ccccc3C)n2)cc1F`, for which the Potency is 5.31 µM (active).

As to `COC(=O)c1ccc2nc(C)cc(Nc3ccc(O)cc3)c2c1`, the Potency is 9.44 µM (active).

Turning to `Cc1ccc(Oc2c(C)nc(-c3ccccc3)[nH]c2=O)cc1`, the Potency is 5.31 µM (active).

`Cc1cc(Nc2nc3ccccc3nc2Cl)n(-c2ccccc2C)n1`: the Potency was 0.842 µM (active).

Regarding `COc1ccc(-c2cc(=O)oc3c4c(ccc23)OCN(Cc2ccccc2)C4)cc1`, the Potency is 2.99 µM (active).
